Assay outcomes (PubChem)
Sampled rows, rich in hits. Any-hit rate of the full collection: about 22%.
Measles CPE – protection of cells from measles virus | Measles virus-infected cells, CPE protection, absorbance | protection (pct of control), % at 4 µM | actives 1.5% (n = 140,000) | AID 841; in the data active means protection mostly above about 24%, no sharp cut-off; inactive means mostly below about 26%
CYP2C9 activ – CYP2C9 (human) activation; P11712; recombinant CYP2C9, luciferin-H conversion, luminescence; stronger effect = higher value; factor 1 = untreated enzyme, 0 = blocked; activation factor at 5 µM; actives 1.4% (n = 96,000); AID 1024;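 active means activation factor of 2 or more for CYP2C9 at a 5 µM dose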;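 further: 0 = sulfaphenazole-blocked wells and 1 = vehicle-only wells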
Target sequence (P11712 whole entry, looked up): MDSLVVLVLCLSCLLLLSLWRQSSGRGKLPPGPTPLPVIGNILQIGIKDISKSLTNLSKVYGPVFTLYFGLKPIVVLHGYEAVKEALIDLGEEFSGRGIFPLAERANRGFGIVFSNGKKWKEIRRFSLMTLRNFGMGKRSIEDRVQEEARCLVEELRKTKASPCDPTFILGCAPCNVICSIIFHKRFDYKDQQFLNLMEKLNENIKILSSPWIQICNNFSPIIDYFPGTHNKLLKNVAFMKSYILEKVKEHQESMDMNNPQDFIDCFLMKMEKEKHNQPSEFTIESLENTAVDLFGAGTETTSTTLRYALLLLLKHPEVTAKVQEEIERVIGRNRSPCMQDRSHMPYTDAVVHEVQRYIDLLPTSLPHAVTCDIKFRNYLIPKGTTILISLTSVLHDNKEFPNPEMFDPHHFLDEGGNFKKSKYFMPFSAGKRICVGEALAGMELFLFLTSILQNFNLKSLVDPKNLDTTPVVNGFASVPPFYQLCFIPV
CYP2C9 inh – human CYP2C9 inhibition. actives 20% (n = 96,000). inhibition, % at 5 µM. AID 777. CYP2C9 Supersomes, luciferin-H conversion, luminescence. P11712;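 active means blocking of liver enzyme CYP2C9 beyond about 50% at 5 µM, limit read from the data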
CYP2C19 act – cytochrome P450 2C19 (human) activation; P33261; recombinant CYP2C19, luciferin-H EGE luminescence; stronger effect = higher value; 0 = fully inhibited enzyme, 1 = untreated enzyme; activation factor at 5 µM; 96,000 tested, under 10 active;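 active means activation factor of at least 2 at 5 µM in the primary screen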;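 further: 0 = wells with 2.5 mM tranylcypromine and 1 = vehicle-only wells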
CYP2C19 inh – blocks human cytochrome P450 2C19 | CYP2C19 Supersomes, luciferin-H EGE luminescence, 30 min | actives 21% (n = 96,000) | inhibition, % at 5 µM | P33261 | AID 778;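 active means CYP2C19 inhibition above a set limit at 5 µM in the primary screen, cut at about 50% in these data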;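 further: plate controls were negative control wells for no effect and 2.5 mM tranylcypromine positive control for full effect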
* hit, by the source's call; · = no result given.

SMILES	Measles CPE	CYP2C9 activ	CYP2C9 inh	CYP2C19 act	CYP2C19 inh
O=C(NCC1CCCO1)C1c2ccccc2C(=O)N1Cc1ccc2c(c1)OCO2 (stereo not drawn)	16	0.9	5	1	3
Cc1ccc(/C=N/N2CCN(C3c4ccccc4-c4ccccc43)CC2)s1	8	·	·	·	·
O=C1C(=O)N(Cc2cccnc2)C(c2ccccn2)/C1=C(/O)c1ccc(Br)cc1 (stereo not drawn)	10	0.1	86*	1	-1
C=CCn1c(CCNC(=O)c2cccs2)nnc1SCC(=O)c1ccc(Br)cc1	4	0.3	72*	0.5	51*
Cc1c(CN(C)C(=O)c2sc3cc(Cl)ccc3c2Cl)cnn1C	8	1.3	-34	0.1	93*
O=C(CNS(=O)(=O)c1cccs1)N1CCCC1	4	1	-4	0.9	10
Cc1cc(N2C(=O)CC(N3CCN(C(c4ccccc4)c4ccccc4)CC3)C2=O)no1 (stereo not drawn)	1	0	98*	0.2	78*
CCOc1ccc(-c2nc(-c3ccncc3)no2)cc1OCC	16	0.4	63*	0.5	45
CCn1c(SCC(=O)N2CCc3ccccc32)nnc1-c1c[nH]c2ccccc12	3	1	5	0.9	7
CC(C)=NNc1nc2sc3c(c2c(=O)[nH]1)CC(C)(C)OC3	6	·	·	·	·
C/C(=N\NC(=O)c1ccn[nH]1)c1cn(C)nc1C	29	·	·	·	·
CCOC(=O)Cn1nnc(-c2cccc(OC)c2)n1	16	1.1	-10	0.9	11
COc1ccc(C(=O)NN)cc1COc1ccc(Br)cc1	5	0.5	50*	0	96*
Cc1cc(C)c(-c2csc(Cc3nc(-c4cc5ccccc5oc4=O)cs3)n2)cc1C	19	·	·	·	·
CCCOc1ccc(OCCOCCNCc2ccccc2)cc1	8	·	·	·	·
O=C(Nc1ccccc1)N(Cc1ccc(Cl)cc1)CC(O)C(F)(F)F (stereo not drawn)	27	0.5	53*	0.6	37
O/N=C1\CCCc2nnc3c(c21)CCCC3	27	2.9*	-193	1	1
Cc1n[nH]c(C)c1CCc1nc2c3ccccc3nc(SCC(N)=O)n2n1	5	0.8	17	1.1	-6
COc1ccnc(N2CCN(c3ccccc3)CC2)c1C#N	9	0.2	80*	0	100*
O=C(NCCN1CCN(c2ccccc2)CC1)C1CCCN(S(=O)(=O)c2cnc[nH]2)C1 (stereo not drawn)	18	0.8	19	0.9	12
COC(=O)c1c(NC(=O)C2C3C=CC(CC3)C2C(=O)O)sc(C)c1C (stereo not drawn)	7	·	·	·	·
O=C(NCCCn1ccnc1)Nc1ccc(Cl)c(Cl)c1	7	0	100*	0.2	76*
O=C(CN1C(=O)c2ccccc2C1=O)c1ccccc1	4	0.5	51*	0.7	26
CC1(C)NC(=O)N(CC(O)COC2CCCCC2)C1=O (stereo not drawn)	5	0.6	42	0.2	82*
COc1ccccc1N1CCN(C(=O)c2cc(-c3cccs3)on2)CC1	26	·	·	·	·
SMILES	Measles CPE	CYP2C9 activ	CYP2C9 inh	CYP2C19 act	CYP2C19 inh
Cn1nnnc1SCC(=O)N1CCCc2ccccc21	6	·	·	·	·
CC(NC(=O)CSc1nc2sc3c(c2c(=O)n1-c1ccccc1)CCCC3)c1ccccc1 (stereo not drawn)	3	·	·	·	·
COc1ccc(C(=O)c2ccc(OC)c(OC)c2)cc1OC	6	0.7	34	0.5	48
CCOC(=O)C1=C(C)NC(=S)N(C(C)=O)C1c1ccc(Cl)cc1 (stereo not drawn)	24	·	·	·	·
O=C(CSc1nc2ccccc2[nH]1)Nc1ccc(F)c(F)c1	7	0.3	66*	0.4	56*
COc1ccc(CN(CCN2CCOCC2)C(=O)c2c(F)cccc2F)cc1OC	5	0.6	37	0.5	52*
Cc1ccc(S(=O)(=O)NCc2ccco2)c(C)c1C	50	3.5*	-254	0.4	56*
Cc1ccc(CNc2cc(-c3nn4c(C)nnc4s3)ccc2C)s1	7	0.5	54*	0.7	28
COc1ccc(CCNC(=O)c2noc3c2CCCC3)cc1OC	14	1	-1	0.8	16
CCN(CCCNC(=O)CCn1c(=O)[nH]c2ccccc2c1=O)c1ccccc1	4	0.8	25	0.4	62*
COc1ccc(OC)c(C2CC(=O)N3CN(c4cccc(Cl)c4)CSC3=C2C#N)c1 (stereo not drawn)	21	0.1	90*	0.3	70*
CCOC(=O)c1c(N)sc(C(O)(C(F)(F)F)C(F)(F)F)c1-c1ccc(OC)cc1OC	12	0.3	72*	0.5	55*
N#CCc1ccc(NS(=O)(=O)c2cccs2)cc1	7	0.3	72*	0.1	86*
O=C(Nc1ccc2c(c1)OCO2)c1nn(-c2ccccc2)c(=O)c2ccccc12	29	0.8	16	1	3
C=CCOc1ccc(/C=C/C(C)=N\O)cc1	11	0.8	23	0.8	15
c1ccc(OCCN2C3=NCCN3c3ccccc32)cc1	13	1.1	-13	1	3
COc1ccc(C(=O)Cc2ccccc2)cc1OC	4	·	·	·	·
CN1CCN(Cc2nc3c([nH]2)c(=O)[nH]c(=O)n3C)CC1	10	1.1	-13	1	2
Cc1ccc(C(=O)NC(=S)Nc2ccc(S(=O)(=O)N3CCN(C)CC3)cc2)cc1	63*	0.7	26	0.8	18
Cn1c(NCc2ccccc2O)nc2ccccc21	28*	1	-1	0.4	64*
N#Cc1c(NC(=O)C2CC2)sc2c1CCCCC2	16	·	·	·	·
Cc1cc2c(cc1C)-c1nnc(-c3ccc4ccccc4n3)n1C(C)(C)C2	33	1	-4	0.9	6
CC(C)(C)C1CCC(C(=O)OCC(=O)N2CCOCC2)CC1 (stereo not drawn)	10	·	·	·	·
COc1ccccc1N(CC(=O)Nc1ccccc1C(=O)NC(C)C)S(C)(=O)=O	16	0.6	41	1	-1
Cc1cccc(S(=O)(=O)NC(Cc2c[nH]c3ccccc23)C(=O)O)c1 (stereo not drawn)	22	·	·	·	·
CCCCC(=O)Nc1cc(OC)c(NC(=O)C2CCCCC2)cc1OC	8	0	99*	0.3	71*
Cc1ccc(-n2nc3c(c2NC(=O)C(C)(C)C)CSC3)c(C)c1	4	0.8	25	0.7	28
COc1ccc(OC)c(S(=O)(=O)NCCC2=CCCCC2)c1	5	0.1	89*	0	100*
O=C(c1cccc(F)c1)N1CCc2ccccc2C1	21	0.9	9	0.3	70*
CCOc1ccc(C(C)NC(=O)Cc2ccccc2)cc1OCC (stereo not drawn)	8	·	·	·	·
